# BAZ2B block – qHTS Assay for Inhibitors of BAZ2B; Bromodomain adjacent to zinc finger domain protein 2B (Homo sapiens), Q9UIF8; AlphaScreen BAZ2B-H3K14Ac peptide displacement; Potency, µM (highest dose often 114 µM), inactives show top-dose activity change, negative = inhibition, actives largely listed as inhibitors; actives 4.4% (n = 360,000); AID 504333, 2011; also: potency is read from the fitted curve at half-maximal effect; % is scaled to controls: 0 for no effect and ±100 for the full control effect; nearly all actives have a fitted effect of over 60% in size
#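 In this displacement format the biotinylated H3(5-23) peptide acetylated at Lys14 serves as ligand at 50 nM, with BAZ2B at 50 nM in PBS pH 7.4 containing 0.01% Tween-20. Donor and acceptor beads are 10 ug/mL final.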
# JMJD2A Tudor – qHTS Assay for Inhibitors of JMJD2A-Tudor Domain; Lysine-specific demethylase 4A (Homo sapiens), O75164; AlphaScreen JMJD2A-Tudor / H3K4me3 peptide binding; Potency, µM (series often up to 114 µM), for inactives: at the highest dose activity change, negative = inhibition, usual class: inhibitors; actives 4.4% (n = 390,000); AID 504339, 2011; also: potency is read from the fitted curve at half-maximal effect; % is scaled to controls: 0 for no effect and ±100 for the full control effect; nearly all actives have a fitted effect of over 50% in size
# G9a inh – qHTS Assay for Inhibitors of Histone Lysine Methyltransferase G9a; Histone-lysine N-methyltransferase EHMT2 (Homo sapiens), Q96KQ7; AID 504332, 2011; Potency, µM (doses to about 102 µM), for the others: at the highest dose activity, negative = inhibition, most hits filed as inhibitors; G9a H3K9 monomethylation, AlphaScreen, 2 h; actives 8.8% (n = 350,000); also: potency is read from the fitted curve at half-maximal effect; % is scaled to controls: 0 for no effect and ±100 for the full control effect; nearly all actives have a fitted effect of over 75% in size
# Target sequence (Q96KQ7 913-1193 limits assumed): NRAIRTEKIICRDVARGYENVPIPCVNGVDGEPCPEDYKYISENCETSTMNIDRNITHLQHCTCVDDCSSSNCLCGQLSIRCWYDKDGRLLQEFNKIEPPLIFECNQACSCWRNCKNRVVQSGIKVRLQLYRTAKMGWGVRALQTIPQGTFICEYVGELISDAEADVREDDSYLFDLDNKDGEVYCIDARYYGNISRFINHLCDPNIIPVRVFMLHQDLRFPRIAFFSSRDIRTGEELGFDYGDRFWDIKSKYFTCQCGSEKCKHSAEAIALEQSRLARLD
#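 Signal arises when biotinylated H3K9 peptide, once monomethylated, bridges streptavidin donor and antibody-captured acceptor beads. Enzyme at 20 nM was preincubated 15 min with test compounds; peptide 500 nM and SAM 20 uM then reacted for 2 h.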
# PLK1 PBD block – qHTS for Inhibitors of PLK1-PDB (polo-like kinase 1 - polo-box domain): Primary Screen | Serine/threonine-protein kinase PLK1 (Homo sapiens), P53350 | Plk1 PBD binding of FITC phosphopeptide, fluorescence polarization | Potency, µM, for inactives: max response, negative = inhibition, hits mostly inhibitors | actives 2.8% (n = 360,000); also: potency is read from the fitted curve at half-maximal effect; series mostly up to about 57 µM; % is scaled to controls: 0 for no effect and ±100 for the full control effect; nearly all actives have a fitted effect of over 65% in size
# HP1b binding inh – HTS for Inhibitors of HP1-beta Chromodomain Interactions with Methylated Histone Tails | Chromobox protein homolog 1 (Homo sapiens), P83916 | AlphaScreen HP1-beta / biotin-H3K9me3 peptide binding | Potency, µM (doses to about 114 µM), for inactives: at the highest dose activity change, negative = inhibition, most hits filed as inhibitors | actives 0.56% (n = 390,000); also: potency is read from the fitted curve at half-maximal effect; nearly all actives have a fitted effect of over 70% in size
# Target sequence (P83916 whole entry, looked up): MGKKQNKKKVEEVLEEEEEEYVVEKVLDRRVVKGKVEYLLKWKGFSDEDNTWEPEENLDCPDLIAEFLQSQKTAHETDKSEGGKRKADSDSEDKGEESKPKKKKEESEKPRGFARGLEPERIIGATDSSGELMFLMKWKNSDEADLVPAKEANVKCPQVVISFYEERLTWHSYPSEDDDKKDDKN
#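 HP1-beta protein (50 nM final) preincubated 30 min at room temperature with biotinylated H3(1-18)K9me3 peptide (50 nM) in PBS pH 7.4, 0.01% Tween-20, then compound added for 30 min. AlphaScreen streptavidin donor/nickel chelate acceptor beads (10 ug/mL final), 30 min dark, luminescence read.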
# PI5P4Ka inh – qHTS for Inhibitors of phosphatidylinositol 5-phosphate 4-kinase (PI5P4K); Phosphatidylinositol 5-phosphate 4-kinase type-2 alpha (Homo sapiens), P48426; PI5P4Kalpha enzyme, ADP-Glo luminescence, 60 min; active compounds read low; max response, %; actives 1.2% (n = 330,000); active = max response of -50% or lower; inconclusive = between -30% and -50%; inactive = -30% or higher; also: value at the top dose of about 77 µM; % is scaled to controls: 0 for no effect and ±100 for the full control effect
#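 ADP-Glo luminescence end-point read after a 60 min room-temperature kinase reaction of PI5P4Kalpha plus substrate, initiated with ATP at 5 microM final. Buffer: 0.038 M HEPES pH 7.4, EGTA, 0.1% CHAPS, 5% DMSO.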
# Active calls of the source: *; u = inconclusive; x = no result shown; [ ] = remark or other dose. The list is not random: actives were taken first. Their share in the collection is about 12%. Unless noted, calls follow the shape of the dose curve; as a rule, active = well fitted curve in the direction sought with a large enough effect; inconclusive = small, poorly fitted or top-dose-only effect, or another doubt; inactive = no such curve, though single readings can be large; an effect the other way counts as inactive or inconclusive.
SMILES,BAZ2B block,JMJD2A Tudor,G9a inh,PLK1 PBD block,HP1b binding inh,PI5P4Ka inh
Cn1cnc2nc[nH]c2c1=S,x,3.5µM*,x,1%,12%,-4
CCOC(=O)c1ccc(Nc2ncccc2[N+](=O)[O-])cc1,7.9µM*,u,x,-14%,u,-1
O=C(O)c1cc(NCc2cc(O)ccc2O)ccc1O,x,25µM*,3.5µM*,x,u,x
O=S(=O)(c1ccccc1)N1CCN(C(=S)Nc2ccc(Br)cc2)CC1,-15%,-18%,x,3%,46%,-6
COc1ccccc1C(=O)COC(=O)CNC(=O)c1ccc(Br)o1,1%,-14%,50µM*,-4%,50%,-8
COC(=O)c1ccc(NC(=O)c2c(NCc3cccc(F)c3)sc3c2CCCC3)cc1,-35%,u,u,x,-12%,x
Cc1cc(NC(=O)CSc2c(C)[nH]c3ccccc23)no1,-8%,-13%,50µM*,-16%,37%,-6
CCCCCC(=O)Cc1cc(O)cc2c1C(=O)Oc1cc(O)c(C(=O)O)c(CCCCC)c1O2,u,79µM*,-23%[59 µM],24µM*,-9%,-76*
COc1ccc(CCNC(=O)c2cc(Nc3cc(C)cc(C)c3)nc3ccccc23)cc1OC,x,-19%,8%[59 µM],x,40%,x
COc1cccc(C2/C(=C(/O)c3ccc4c(c3)CC(C)O4)C(=O)C(=O)N2CCCn2ccnc2)c1 (stereo not drawn),-27%[57.1 µM],-17%,50µM*,-10%,1%,7
Cc1nc(Oc2ccccc2C)c2oc3ccccc3c2n1,20%,12%,21%[59 µM],x,51%,x
COc1ccc(Cl)cc1NC(=O)Cn1c(=O)n(Cc2ccco2)c(=O)c2cccnc21,9%,-5%,-4%[59 µM],x,60%,x
O=C(NC(=S)Nc1cc(Cl)ccc1O)c1cccc(Br)c1,-4%,-10%,71µM*,u,6%,-4
O=C(Nc1ccccc1)C1CCCCC1,3%,-7%,-1%[59 µM],-1%,41%,x
CC(=O)Nc1ccc(C=C(C#N)c2ccc(C)cc2)cc1,x,x,x,-2%,x,-26
NS(=O)(=O)c1ccc(CCNC(=O)CNC(=O)c2ccc(F)cc2)cc1,6%,-14%,2%,9%,-19%,0
CC(C)(C)c1cc[n+](-c2[nH]c(=O)sc2/C=N/NC(=O)c2ccccc2[O-])cc1,-12%,-26%,79µM*,u,9%,-19
O=C(Nc1ccc2[nH]c(=S)sc2c1)Nc1ccccc1F,u,-21%,45µM*,21µM*,25%,-72*
Fc1ccc2[nH]c3c(NCc4ccco4)ncnc3c2c1,x,-33%,x,x,-20%,x
O=C(CCN1C(=O)S/C(=C\c2ccc(F)cc2)C1=O)Nc1ccc(C(=O)O)c(O)c1,u,-13%,u,-21%,22%[57 µM],-20
COCCNC(=O)C1(C(F)(F)F)C/C(=C\CCO)CCCO1 (stereo not drawn),x,-10%,x,x,22%,x
COc1ccc(-n2cc(CNCCc3nc(C)cc(C)n3)c(-c3ccccc3Cl)n2)cc1,-13%,-15%,8%,-4%,17%,4
COc1ccc(C(=O)OCC(O)COC(=O)c2ccc(OC)cc2)cc1,x,-2%,x,2%,42%,8
CCOC(=O)c1c(C)oc2c1C(=O)c1ccccc1C2=O,u,-28%,13µM*,u,-3%,-1
CCn1c(C(=O)N2CCCC(C(=O)NCCCc3ccccc3)C2)cc2sccc21 (stereo not drawn),-1%,-29%,u,2%,6%,x
Cc1cccc(NS(=O)(=O)c2ccc(-n3cccn3)cc2)c1C,-8%,-8%,4%[0.0925 µM],-2%,34%,-1
